Results filed as inconclusive are left out. Activity calls are given as the source filed them. Calls come from the whole dose curve.
These compounds were tested against Estrogen receptor (Homo sapiens) (UniProt P03372) (assay: qHTS assay for small molecule agonists of estrogen receptor alpha signaling (AID 588514; note: nearly all actives have a fitted effect of over 70% in size;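 for activation: 0% = vehicle only and 100% = reference agonist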)). Details: ER-alpha-UAS-bla HEK293, beta-lactamase ratio, 18 h; series mostly up to 76.8 µM; activation: at the top concentration.
Estrogen receptor (Homo sapiens), sequence (P03372 whole entry, looked up): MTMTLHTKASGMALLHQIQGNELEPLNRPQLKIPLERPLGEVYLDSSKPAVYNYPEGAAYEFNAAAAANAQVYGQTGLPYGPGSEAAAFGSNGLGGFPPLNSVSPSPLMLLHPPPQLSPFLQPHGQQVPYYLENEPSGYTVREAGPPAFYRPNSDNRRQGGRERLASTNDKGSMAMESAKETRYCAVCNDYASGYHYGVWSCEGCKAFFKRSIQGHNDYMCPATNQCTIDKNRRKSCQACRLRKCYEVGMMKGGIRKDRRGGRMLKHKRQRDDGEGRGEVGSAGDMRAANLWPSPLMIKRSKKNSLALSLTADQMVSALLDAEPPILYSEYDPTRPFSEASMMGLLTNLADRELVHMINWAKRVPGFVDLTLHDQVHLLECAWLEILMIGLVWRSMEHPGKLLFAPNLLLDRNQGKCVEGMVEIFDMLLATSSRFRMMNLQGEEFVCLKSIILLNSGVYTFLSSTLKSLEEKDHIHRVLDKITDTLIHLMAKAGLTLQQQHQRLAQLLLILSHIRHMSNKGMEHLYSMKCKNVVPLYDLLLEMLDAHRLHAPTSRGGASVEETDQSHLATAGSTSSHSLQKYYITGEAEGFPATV
Excerpt: NIH Chemical Genomics Center [NCGC]
U.S. Environmental Protection Agency [EPA]
National Institutes of Environmental Health Sciences [NIEHS]
National Toxicology Program [NTP]
Estrogen receptor alpha (ER-alpha) is an important member of nuclear hormone receptors. ER-alpha plays important role in breast cancer as well as in other women's health issues. The majority of breast cancers is estrogen receptor (ER) positive and depends on estrogen for growth. There is also growing concern for some of environmental chemicals which may contribute the increasing the incidence of breast cancer. Therefore, it is important to understand the effect of environmental chemicals in ER-alpha signaling pathway.
NCGC Assay Protocol Summary
Using a beta-lactamase reporter-gene under control of the ER response element, a cell-based assay [ER-alpha-UAS-bla GripTiteTM cell-Based Assay from Invitrogen] was used to measure ER-alpha signaling pathway in agonist mode. ER-alpha-UAS-bla-GripTite HEK 293 cells were used with assay medium containing 2% charcoal/dextran treated FBS, 0.1 mM NEAA and 1 mM sodium pyruvate. Cells were cultured in this assay medium overnight in the flasks before the assay. The assay was performed in clear bottom black Greiner 1536-well plates. 17-beta-estradiol was used as a positive control in the screen. Library compounds were measured for their ability to either stimulate the reporter gene activity. Compounds were screened in a titration series in 1536-well format. […] Data was normalized relative to 17-beta-estradiol control (20 nM, 100%), and DMSO only wells (basal, 0%). Concentration-response titration points for each compound were fitted to the Hill equation yielding concentrations of half-maximal stimulation (EC50) and maximal response (efficacy) values.
qHTS protocol for ER-alpha beta-lactamase assay in agonist mode
[Step] [Parameter] [Value] [Description]
1. Reagent; 6 uL; 5000 cells/well
2. Incubation; 37 C for 4 hrs
4. Controls (17-beta-estradiol); 23 nL
- Dose response, start 1uM, 1:3 dilutions with duplicates
- Two columns with 20 and 0.5 nM (final) concentration.
5. Incubation; 37 C for 18 hrs
6. Detection reagent; 1 uL of CCF4-dye
7. Incubation; RT for 2 hrs
8. Detection; Fluorescence; Envision plate reader or Acumen plate reader

Compound | Potency | activation
Nc1nc(N)c2nc(-c3ccccc3)c(N)nc2n1 | 35.5 µM (active) | 
CC(C)(Oc1ccc(CCNC(=O)c2ccc(Cl)cc2)cc1)C(=O)O |  | -3.64% (inactive)
Cc1ccc(S(=O)(=O)NC(=O)NN2CCCCCC2)cc1 |  | -1.18% (inactive)
NC(=Nc1ccccc1)Nc1ccccc1 | inactive | 
CN=C(NC#N)NCCSCc1nc[nH]c1C |  | -4.28% (inactive)
COc1cc(Cc2cnc(N)nc2N)cc(OC)c1OC |  | -2.09% (inactive)
CC(=O)Nc1nnc(S(N)(=O)=O)s1 |  | 2.3% (inactive)
NC(=O)N1c2ccccc2C=Cc2ccccc21 | inactive | 
O=c1[nH]c(=O)n([C@H]2C[C@H](O)[C@@H](CO)O2)cc1Br |  | 0.299% (inactive)
C[C@]12C=CC(=O)C=C1CC[C@H]1[C@@H]3C[C@@H](O)[C@](O)(C(=O)CO)[C@@]3(C)C[C@H](O)[C@@]12F |  | 6.59% (inactive)
C[C@]12CCC(=O)C=C1CC[C@@H]1[C@@H]2C(=O)C[C@@]2(C)[C@H]1CC[C@]2(O)C(=O)CO |  | 9.73% (inactive)
Nc1ncn([C@@H]2O[C@H](CO)[C@@H](O)[C@H]2O)c(=O)n1 |  | -8% (inactive)

— PubChem BioAssay (NCATS)
